Source: the supplement of paper PMC10849652
Targets with a hit are over-represented here; the source holds about 8,800 in all. About 0.5% of all pairs of compound and target were hits. Values without a mark were called inactive.

Experiments:
Experiment in all cases: log2 fold change, soluble protein after heating vs DMSO (PISA); higher = thermal stabilisation; K562 lysate, 10 uM; active = over 0.2 and 3.5 SD of the protein, either way, in both replicates (recomputed)
[1] = compound: CS(=O)(=O)CCNCc1ccc(-c2ccc3ncnc(Nc4ccc(OCc5cccc(F)c5)c(Cl)c4)c3c2)o1 [lapatinib]
How it was run: (§1)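 K562 pellets were dounce-homogenised in PBS pH 7.4 with 1 mM MgCl2, and the crude extract at 1 mg/mL protein was treated with 10 μM compound for 30 min. Aliquots were heated for 3 min across 48°C-58°C, pooled, and brought to 0.5% NP-40 at 4°C; soluble protein was the supernatant after 21,000xg for 90 min. Soluble protein was quantified by TMTpro 16plex LC-MS/MS with channel sums equalised, and reported as log2 fold change in thermal stability against DMSO controls, with values from duplicates.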

[2] = compound: CS(=O)(=O)N1CCN(Cc2cc3nc(-c4cccc5[nH]ncc45)nc(N4CCOCC4)c3s2)CC1 [pictilisib]
How it was run: as §1

[3] = compound: C[C@@H](Oc1cc(-c2cnn(C3CCNCC3)c2)cnc1N)c1c(Cl)ccc(F)c1Cl [crizotinib]
How it was run: as §1

[4] = compound: C[C@H](C1=CC=C(C=C1)C(=O)NC2=C3C=CNC3=NC=C2)N
How it was run: as §1

[5] = compound: C[C@H](Nc1ncnc2nc[nH]c12)c1cc2cccc(Cl)c2c(=O)n1-c1ccccc1 [duvelisib]
How it was run: as §1

[6] = compound: Cc1cc(Nc2cc(CN3CCOCC3)c3nc(C)c(Cc4ccc(Cl)cc4F)n3n2)n[nH]1 [gandotinib]
How it was run: as §1

[7] = compound: Cc1cc(Nc2cc(N3CCN(C)CC3)nc(Sc3ccc(NC(=O)C4CC4)cc3)n2)n[nH]1 [tozasertib]
How it was run: as §1

[8] = compound: Cc1ccc(-n2nc(C(C)(C)C)cc2NC(=O)Nc2ccc(OCCN3CCOCC3)c3ccccc23)cc1 [doramapimod]
How it was run: as §1

[9] = compound: Cc1ccc(NC(=O)c2ccc(CN3CC[C@H](N(C)C)C3)c(C(F)(F)F)c2)cc1Nc1nccc(-c2cncnc2)n1 [bafetinib]
How it was run: as §1

[10] = compound: Cc1cccc(CC(=O)N2CCc3c2ccc(-c2cn(C)c4ncnc(N)c24)c3F)n1
How it was run: as §1

Sequence of UniProt P56945 (P56945 whole entry, looked up): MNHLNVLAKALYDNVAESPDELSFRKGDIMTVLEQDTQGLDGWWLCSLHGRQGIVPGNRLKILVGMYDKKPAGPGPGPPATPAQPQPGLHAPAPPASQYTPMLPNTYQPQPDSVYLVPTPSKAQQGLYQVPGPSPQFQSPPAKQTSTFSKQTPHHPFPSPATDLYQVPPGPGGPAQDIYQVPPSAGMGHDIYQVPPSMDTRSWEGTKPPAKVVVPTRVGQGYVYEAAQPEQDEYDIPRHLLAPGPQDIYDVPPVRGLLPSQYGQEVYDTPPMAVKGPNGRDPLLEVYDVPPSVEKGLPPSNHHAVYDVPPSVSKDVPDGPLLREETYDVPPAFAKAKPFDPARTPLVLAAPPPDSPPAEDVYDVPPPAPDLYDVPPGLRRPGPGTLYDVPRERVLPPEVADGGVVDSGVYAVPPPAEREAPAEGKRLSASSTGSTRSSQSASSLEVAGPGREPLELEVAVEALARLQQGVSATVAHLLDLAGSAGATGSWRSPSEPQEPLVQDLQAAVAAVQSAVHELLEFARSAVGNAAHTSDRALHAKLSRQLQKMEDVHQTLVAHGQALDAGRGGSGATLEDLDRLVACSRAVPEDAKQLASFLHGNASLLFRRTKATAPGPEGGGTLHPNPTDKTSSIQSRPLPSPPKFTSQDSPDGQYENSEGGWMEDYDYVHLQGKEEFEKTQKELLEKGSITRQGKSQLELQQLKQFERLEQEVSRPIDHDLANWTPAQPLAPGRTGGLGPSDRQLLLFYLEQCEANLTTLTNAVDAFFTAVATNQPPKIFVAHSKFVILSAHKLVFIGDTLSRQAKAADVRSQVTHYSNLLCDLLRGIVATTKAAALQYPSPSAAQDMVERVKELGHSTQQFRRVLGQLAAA
Sequence of UniProt P22676 (P22676 whole entry, looked up): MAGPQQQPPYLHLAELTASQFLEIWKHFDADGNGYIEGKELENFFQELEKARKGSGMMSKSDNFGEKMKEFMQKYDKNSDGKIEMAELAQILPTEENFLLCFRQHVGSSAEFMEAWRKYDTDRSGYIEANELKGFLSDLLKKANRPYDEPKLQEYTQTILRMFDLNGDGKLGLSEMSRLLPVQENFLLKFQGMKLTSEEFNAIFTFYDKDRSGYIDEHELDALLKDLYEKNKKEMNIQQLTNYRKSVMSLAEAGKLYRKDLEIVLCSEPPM
Sequence of UniProt O43709 (O43709 whole entry, looked up): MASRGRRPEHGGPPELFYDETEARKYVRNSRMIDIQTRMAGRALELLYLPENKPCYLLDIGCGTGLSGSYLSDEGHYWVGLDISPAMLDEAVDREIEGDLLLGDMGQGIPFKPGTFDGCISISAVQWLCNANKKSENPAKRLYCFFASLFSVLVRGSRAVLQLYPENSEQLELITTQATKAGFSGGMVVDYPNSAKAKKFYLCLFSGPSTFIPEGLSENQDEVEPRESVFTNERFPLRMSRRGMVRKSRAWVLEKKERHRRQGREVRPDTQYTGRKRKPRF
Sequence of UniProt P14635 (P14635 whole entry, looked up): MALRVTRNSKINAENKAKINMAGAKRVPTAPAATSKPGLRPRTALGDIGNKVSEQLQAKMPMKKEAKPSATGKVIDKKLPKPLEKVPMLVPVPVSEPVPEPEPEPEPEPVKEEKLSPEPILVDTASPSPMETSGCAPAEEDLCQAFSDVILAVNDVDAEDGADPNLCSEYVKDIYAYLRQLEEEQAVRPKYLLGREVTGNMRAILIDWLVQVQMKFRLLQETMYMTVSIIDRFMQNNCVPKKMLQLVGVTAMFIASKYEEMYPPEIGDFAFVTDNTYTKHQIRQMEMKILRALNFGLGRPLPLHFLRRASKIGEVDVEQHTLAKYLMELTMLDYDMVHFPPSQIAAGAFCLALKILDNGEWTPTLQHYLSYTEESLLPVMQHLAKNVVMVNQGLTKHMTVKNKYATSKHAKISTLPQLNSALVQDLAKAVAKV
Sequence of UniProt Q9H3K6 (Q9H3K6 whole entry, looked up): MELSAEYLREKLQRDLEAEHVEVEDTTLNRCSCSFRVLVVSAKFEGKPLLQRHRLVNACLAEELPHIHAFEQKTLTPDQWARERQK
Sequence of UniProt Q7L2Z9 (Q7L2Z9 whole entry, looked up): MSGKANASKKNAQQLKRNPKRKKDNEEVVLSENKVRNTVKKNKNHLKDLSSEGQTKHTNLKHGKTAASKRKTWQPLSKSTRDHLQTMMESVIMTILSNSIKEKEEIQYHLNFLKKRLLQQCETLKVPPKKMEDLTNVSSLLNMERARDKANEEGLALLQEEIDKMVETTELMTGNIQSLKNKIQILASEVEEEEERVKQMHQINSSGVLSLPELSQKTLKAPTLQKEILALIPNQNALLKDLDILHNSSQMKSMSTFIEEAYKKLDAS
Sequence of UniProt P06493 (P06493 whole entry, looked up): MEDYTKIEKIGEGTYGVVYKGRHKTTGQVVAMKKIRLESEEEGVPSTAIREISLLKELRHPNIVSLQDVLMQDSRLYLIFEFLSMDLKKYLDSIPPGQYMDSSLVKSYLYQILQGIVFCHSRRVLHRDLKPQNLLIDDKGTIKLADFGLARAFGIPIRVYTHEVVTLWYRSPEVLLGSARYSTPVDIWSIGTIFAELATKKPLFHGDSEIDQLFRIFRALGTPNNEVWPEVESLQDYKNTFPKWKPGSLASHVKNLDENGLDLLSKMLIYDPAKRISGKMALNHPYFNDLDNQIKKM
Sequence of UniProt Q9Y487 (Q9Y487 whole entry, looked up): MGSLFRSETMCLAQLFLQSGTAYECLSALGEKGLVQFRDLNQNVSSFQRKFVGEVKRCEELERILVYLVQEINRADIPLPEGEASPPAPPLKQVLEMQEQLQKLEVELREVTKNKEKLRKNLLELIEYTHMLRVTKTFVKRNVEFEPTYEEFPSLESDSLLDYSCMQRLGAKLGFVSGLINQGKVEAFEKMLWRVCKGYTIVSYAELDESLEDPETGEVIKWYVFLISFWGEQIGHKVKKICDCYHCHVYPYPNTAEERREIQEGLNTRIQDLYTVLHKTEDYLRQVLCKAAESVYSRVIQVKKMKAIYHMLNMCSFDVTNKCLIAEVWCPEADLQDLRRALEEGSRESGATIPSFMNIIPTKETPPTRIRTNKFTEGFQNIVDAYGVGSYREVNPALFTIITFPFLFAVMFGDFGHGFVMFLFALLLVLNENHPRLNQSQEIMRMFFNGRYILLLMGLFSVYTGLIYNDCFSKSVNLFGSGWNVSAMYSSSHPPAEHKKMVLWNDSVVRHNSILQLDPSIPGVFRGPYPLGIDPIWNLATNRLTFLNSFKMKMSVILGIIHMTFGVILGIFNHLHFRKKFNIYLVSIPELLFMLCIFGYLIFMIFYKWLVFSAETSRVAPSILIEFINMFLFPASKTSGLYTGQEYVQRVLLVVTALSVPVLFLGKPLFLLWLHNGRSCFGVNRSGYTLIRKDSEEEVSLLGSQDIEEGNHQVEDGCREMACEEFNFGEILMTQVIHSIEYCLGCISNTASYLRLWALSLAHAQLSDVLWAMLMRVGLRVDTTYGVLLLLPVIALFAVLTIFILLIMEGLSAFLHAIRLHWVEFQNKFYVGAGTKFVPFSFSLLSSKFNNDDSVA
Sequence of UniProt Q9Y6H1 (Q9Y6H1 whole entry, looked up): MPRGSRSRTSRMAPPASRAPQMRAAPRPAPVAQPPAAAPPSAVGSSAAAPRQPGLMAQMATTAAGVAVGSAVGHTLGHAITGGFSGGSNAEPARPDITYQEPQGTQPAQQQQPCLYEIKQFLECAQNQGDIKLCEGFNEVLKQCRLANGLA
Sequence of UniProt Q9NSG2 (Q9NSG2 whole entry, looked up): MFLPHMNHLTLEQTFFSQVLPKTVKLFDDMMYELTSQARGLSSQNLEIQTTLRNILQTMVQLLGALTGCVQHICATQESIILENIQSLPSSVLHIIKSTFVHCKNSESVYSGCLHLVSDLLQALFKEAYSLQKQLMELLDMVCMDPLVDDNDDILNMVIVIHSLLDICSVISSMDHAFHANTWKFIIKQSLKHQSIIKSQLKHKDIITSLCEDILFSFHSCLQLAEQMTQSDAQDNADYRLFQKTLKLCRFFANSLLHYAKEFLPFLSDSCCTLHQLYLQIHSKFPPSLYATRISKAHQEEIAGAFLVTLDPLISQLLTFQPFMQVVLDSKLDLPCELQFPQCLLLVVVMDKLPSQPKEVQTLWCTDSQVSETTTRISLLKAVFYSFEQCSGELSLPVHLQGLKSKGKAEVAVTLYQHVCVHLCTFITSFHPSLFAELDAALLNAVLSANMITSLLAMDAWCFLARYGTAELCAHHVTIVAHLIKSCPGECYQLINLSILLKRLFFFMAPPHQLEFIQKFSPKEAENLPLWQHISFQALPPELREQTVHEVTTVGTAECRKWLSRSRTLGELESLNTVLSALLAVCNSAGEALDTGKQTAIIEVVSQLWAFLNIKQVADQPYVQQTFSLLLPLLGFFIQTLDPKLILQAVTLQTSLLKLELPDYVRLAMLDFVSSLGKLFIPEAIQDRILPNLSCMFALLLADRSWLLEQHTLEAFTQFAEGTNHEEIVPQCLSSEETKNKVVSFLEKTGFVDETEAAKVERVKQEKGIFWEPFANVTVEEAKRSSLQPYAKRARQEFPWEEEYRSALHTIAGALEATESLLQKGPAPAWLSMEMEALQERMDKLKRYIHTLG
Sequence of UniProt O75909 (O75909 whole entry, looked up): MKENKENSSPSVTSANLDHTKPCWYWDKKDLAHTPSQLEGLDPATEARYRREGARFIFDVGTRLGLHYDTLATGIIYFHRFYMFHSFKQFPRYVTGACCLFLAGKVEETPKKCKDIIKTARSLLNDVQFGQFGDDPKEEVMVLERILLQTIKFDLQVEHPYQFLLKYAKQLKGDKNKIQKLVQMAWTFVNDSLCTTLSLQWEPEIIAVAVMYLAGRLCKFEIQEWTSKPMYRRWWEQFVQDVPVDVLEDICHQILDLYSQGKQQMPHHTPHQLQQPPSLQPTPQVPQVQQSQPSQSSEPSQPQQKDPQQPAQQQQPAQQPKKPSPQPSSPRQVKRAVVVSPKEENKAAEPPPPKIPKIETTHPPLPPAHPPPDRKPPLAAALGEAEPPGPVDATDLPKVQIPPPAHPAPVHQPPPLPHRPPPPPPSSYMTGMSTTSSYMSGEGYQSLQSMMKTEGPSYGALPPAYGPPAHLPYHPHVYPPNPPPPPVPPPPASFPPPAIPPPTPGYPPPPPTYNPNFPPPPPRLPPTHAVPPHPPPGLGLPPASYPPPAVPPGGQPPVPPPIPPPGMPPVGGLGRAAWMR

Row | Target | log2 fold change [1] | log2 fold change [2] | log2 fold change [3] | log2 fold change [4] | log2 fold change [5] | log2 fold change [6] | log2 fold change [7] | log2 fold change [8] | log2 fold change [9] | log2 fold change [10]
1 | CHCHD7 isoform 4 (UniProt Q9BUK0) | 0.079 | 0.06 | -0.052 | -0.382 (active) | -0.01 | 0.266 | -0.077 | 0.026 | -0.001 | 0.187
2 | CDK11B (UniProt P21127) | -0.017 | -0.006 | 0.461 (active) | -0.012 | 0 | 0.399 (active) | 0.02 | 0.031 | -0.042 | 0.007
3 | CENPQ (UniProt Q7L2Z9) | 0.101 | 0.015 | -0.028 | -0.226 | -0.027 | 0.071 | -0.196 | 0.001 | 0.017 | -0.013
4 | ATAD1 (UniProt Q8NBU5) | -0.158 | 0.012 | -0.022 | -0.081 | -0.051 | 0.386 (active) | 0.017 | 0.015 | -0.008 | 0.012
5 | CDK1 (UniProt P06493) | -0.012 | -0.021 | -0.041 | -0.018 | 0.031 | -0.224 | 0.001 | 0.019 | -0.016 | -0.022
6 | ATP6V0A2 (UniProt Q9Y487) | -0.07 | -0.047 | -0.016 | -0.227 (active) | 0.026 | 0.108 | 0.004 | 0.023 | -0.046 | 0.13
7 | CASP6 (UniProt P55212) | 0.024 | -0.004 | 0.009 | 0.195 | 0.003 | -0.02 | 0.022 | 0.013 | 0.054 | -0.038
8 | ATP9B (UniProt O43861) | -0.063 | -0.269 | 0.032 | -0.181 | -0.005 | -0.037 | 0.017 | 0.136 | 0.446 (active) | 0.242
9 | CHCHD2 (UniProt Q9Y6H1) | 0.035 | 0 | 0.119 | 0.044 | -0.008 | 0.021 | 0.102 | -0.021 | 0.288 | -0.138
10 | CALB2 (UniProt P22676) | 0.009 | -0.07 | 0.01 | -0.041 | 0.031 | 0.092 | 0.056 | 0.003 | 0.082 | -0.007
11 | CHD5 (UniProt Q8TDI0) | 0.028 | 0.007 | -0.03 | 0 | -0.056 | 0.001 | -0.074 | 0.034 | -0.042 | -0.002
12 | ATXN2 (UniProt Q99700) | 0.006 | -0.042 | 0.028 | 0.019 | 0.025 | 0.001 | 0.011 | 0.017 | -0.012 | -0.006
13 | BCL2L12 (UniProt Q9HB09) | 0.164 | -0.184 | 0.01 | 0.045 | 0.009 | -0.003 | -0.056 | -0.016 | -0.296 | 0.057
14 | C1orf112 (UniProt Q9NSG2) | 0.018 | -0.004 | -0.055 | -0.073 | -0.035 | 0.232 | -0.091 | 0.021 | 0.005 | 0.279 (active)
15 | BCAR1 isoform 6 (UniProt P56945) | -0.044 | 0.003 | 0.003 | 0.071 | 0.008 | -0.113 | 0.01 | -0.039 | -0.073 | -0.104
16 | CCNB1 (UniProt P14635) | -0.029 | -0.01 | -0.024 | -0.019 | 0.033 | -0.078 | 0.005 | 0.03 | -0.004 | 0.091
17 | CCAR2 (UniProt G3V119) | -0.12 | – | – | – | – | – | – | – | – | –
18 | BORCS5 (UniProt Q969J3) | 0.015 | 0.096 | -0.002 | 0.037 | 0.037 | -0.038 | 0.007 | -0.011 | -0.042 | -0.006
19 | CCDC85B (UniProt Q15834) | 0 | -0.042 | 0.006 | -0.016 | 0.081 | -0.032 | 0.248 | 0.098 | 0.054 | 0.011
20 | BUD23 isoform 3 (UniProt O43709) | 0.052 | -0.017 | 0.07 | -0.305 (active) | 0.025 | 0.136 | -0.073 | -0.035 | -0.088 | 0.152
21 | C3 (UniProt P01024) | 0.011 | -0.01 | 0.042 | -0.095 | -0.073 | 0.044 | 0.068 | -0.006 | 0.019 | 0.019
22 | CARS isoform 3 (UniProt P49589) | -0.006 | -0.006 | 0.019 | 0.003 | -0.015 | -0.045 | 0.014 | 0.014 | -0.008 | -0.011
23 | CDC42BPA isoform 6 (UniProt Q5VT25) | -0.029 | -0.041 | -0.061 | 0.024 | -0.007 | -0.05 | 0.032 | 0.075 | -0.056 | 0.03
24 | CALM2 (UniProt P0DP24) | -0.038 | -0.128 | 0.027 | -0.252 | 0.086 | 0.068 | 0.025 | -0.064 | -0.171 | 0.187
25 | CDKN1C (UniProt P49918) | 0.027 | -0.033 | 0.105 | -0.025 | -0.035 | -0.046 | -0.095 | -0.045 | 0.049 | 0.071
26 | CAMKK1 isoform 2 (UniProt Q8N5S9) | 0.061 | -0.074 | -0.023 | 0.032 | -0.069 | 0.424 (active) | -0.067 | 0.016 | -0.021 | -0.033
27 | CCNYL1 (UniProt Q8N7R7) | 0.018 | -0.012 | -0.015 | -0.201 | -0.003 | 0.085 | 0.052 | -0.004 | 0.006 | 0.067
28 | CCDC25 (UniProt Q86WR0) | -0.028 | -0.001 | -0.015 | 0.487 (active) | 0.011 | -0.062 | -0.021 | 0.065 | 0.008 | -0.095
29 | BOLA2 (UniProt Q9H3K6) | -0.038 | -0.035 | 0.02 | 0.46 (active) | 0.03 | -0.088 | 0.069 | 0.033 | 0.094 | -0.064
30 | CCNK isoform 4 (UniProt O75909) | 0.001 | 0.013 | -0.008 | -0.213 (active) | 0.044 | 0.161 | -0.023 | 0.113 | -0.051 | 0.109
